Source: PubChem BioAssay
AmpC inh no detg: qHTS Inhibitors of AmpC Beta-Lactamase (assay without detergent); P00811; AmpC nitrocefin hydrolysis, absorbance 480 nm, 0.0001% Triton; Potency, µM (doses to about 57.1 µM), most hits filed as inhibitors; 330,000 tested, 0.52% active; AID 485341, 2010; note: nearly all actives have a fitted effect of over 20% in size
Target sequence (P00811 whole entry, looked up): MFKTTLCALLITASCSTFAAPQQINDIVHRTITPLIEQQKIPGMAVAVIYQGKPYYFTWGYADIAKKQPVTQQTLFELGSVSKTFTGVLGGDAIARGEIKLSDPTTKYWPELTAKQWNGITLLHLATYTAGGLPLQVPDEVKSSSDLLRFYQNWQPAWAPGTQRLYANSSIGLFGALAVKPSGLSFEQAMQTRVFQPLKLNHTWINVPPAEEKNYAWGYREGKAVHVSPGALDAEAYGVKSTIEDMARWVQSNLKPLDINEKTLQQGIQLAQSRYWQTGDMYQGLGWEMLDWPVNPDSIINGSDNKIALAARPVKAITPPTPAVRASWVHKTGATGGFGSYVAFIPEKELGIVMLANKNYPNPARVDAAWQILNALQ
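20 mM phosphate pH 7.0 + 0.01% (detergent screen) or 0.0001% Triton X-100; 5.3 nM AmpC reagent; cpd preinc 15 min RT; nitrocefin (800 uM stock) to start; A480 q20 s × 4 min; Activity was normalised to no-enzyme and no-compound control wells.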
AmpC detergent: qHTS Inhibitors of AmpC Beta-Lactamase (assay with detergent); P00811; AmpC hydrolysis of nitrocefin, absorbance 480 nm, 0.01% Triton; Potency, µM (titrated, usually from 114 µM), most hits filed as inhibitors; 370,000 tested, 0.041% active; AID 485294, 2010; note: nearly all actives have a fitted effect of over 25% in size
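20 mM phosphate pH 7.0 + 0.01% (detergent screen) or 0.0001% Triton X-100; 5.3 nM AmpC reagent; cpd preinc 15 min RT; nitrocefin (800 uM stock) to start; A480 q20 s × 4 min; Activity was normalised to no-enzyme and no-compound control wells.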
FMDV antiviral: High Throughput Screening for Foot and Mouth Disease Virus Antivirals; FMDV antiviral cell-based qHTS; Potency, µM (series often up to 57.9 µM), actives largely listed as inhibitors; 410,000 tested, 1.2% active; AID 1159524, 2015; calls by dose curve; tested in HEK293T cells; note: read-out not given here; nearly all actives have a fitted effect of over 45% in size
HCMV antiviral: qHTS Assay for inhibitors of the human cytomegalovirus (HCMV). HFF cells, HCMV-luciferase reporter, 72 h; stronger effect = lower value. activity change, negative = inhibition, % at 57.5 µM. 410,000 tested, 4.5% active; in the data active = activity change below about -60%; inconclusive = no clear call, values can overlap the other calls; inactive = above about -39%
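After 16 h attachment at 37C, HFF cells received test compound and HCMV-luciferase (1 PFU/cell); reporter luminescence read 72 h later, data normalized against buffer-only and known inhibitor Salinomycin.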
HCV inh: qHTS Assay for Inhibitors of Hepatitis C Virus (HCV). Huh7.5.1 HCVcc-Cre infection, luciferase reporter, 44 h. Potency, µM (highest dose often 41.8 µM), actives largely listed as inhibitors. 340,000 tested, 3.4% active
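Seed cells (1,000/well) for 4 h; treat with compound and infect with HCVcc-Cre, moi about 0.5. Incubate 44 h, then detect luciferase activity.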
Numbers stand for hits; n = inactive; u = inconclusive; x = not tested or not shown; + = active, no number; ! = not active in a repeat; [ ] = another dose, or the depositor's remark. Shown are actives, neighbours in structure and some others; about 7.3% of the full set was active somewhere. Unless noted, calls come from the whole dose curve; as a rule, active = well fitted curve in the direction sought with a large enough effect; inconclusive = small, poorly fitted or top-dose-only effect, or another doubt; inactive = no such curve, though single readings can be large; an effect the other way counts as inactive or inconclusive.

SMILES	AmpC inh no detg	AmpC detergent	FMDV antiviral	HCMV antiviral	HCV inh
N=c1nc2n(cc1F)C1OC(CO)C(O)C1O2 (stereo not given)	x	x	n	-99	u
CCC[C@@H]1NC(=O)CNC(=O)[C@H](Cc2ccccc2)NC(=O)[C@H]([C@H](C)O)NC(=O)[C@H](CCC(N)=O)NC(=O)C(C(C)C(C)Cl)NC(=O)[C@H](CC(C)C)N(C)C(=O)[C@H](C)NC(=O)CC(O)C(NC(=O)[C@@H](CC(C)C)NC=O)C(C)OC1=O (stereo not given in full)	x	x	x	n	x
CC(C)OC(=O)c1c(NC(=O)C2c3ccccc3Oc3ccccc32)sc2c1CCCC2	x	n	n	n	x
CN1C(=O)CSc2ccc(NC(=O)NCc3cccnc3)cc21	n	n	x	-61	u
CC(=O)N1CCN(CC(=O)Nc2ccccc2C(=O)Nc2ccccc2)CC1	n	x	n	n	n
CN(C(=O)c1cccc(NC(=O)Cc2ccc(NC(=O)C3CCCN(C(=O)CCc4ccccc4)C3)cc2)c1)C1CCCCC1 (stereo not given)	x	x	14µM	-75	3.2µM
O=C(NC(=S)Nc1ccc(N2CCCCC2)c(Cl)c1)c1ccc2c(c1)OCCO2	n	n	u	-63.4	3.55µM
CC1(C(=O)Nc2nccs2)CCN1C(=O)CC(c1ccccc1)c1ccccc1 (stereo not given)	x	x	n	-102.0	x
CC1=C(C(=O)Nc2ccc([N+](=O)[O-])cc2)C(c2cccc(C(F)(F)F)c2)NC(=S)N1c1ccccc1 (stereo not given)	n	n	n	-98.3	u
C=CCn1c(NCCc2ccccc2)nc2c1c(=O)n(C)c(=O)n2C	n	u	25.1µM	-82.1	u
O=C(Nc1nnc(-c2ccccc2SCc2ccccc2F)s1)Nc1ccccc1F	n	n	n	-60.5	n
COc1cc(-c2nc(SCC(=O)Nc3ccc(C)cc3)c(-c3ccc(F)cc3)[nH]2)cc(OC)c1OC	x	n	n	-61	x
Cc1ccc(C(=O)c2oc3ccccc3c2NC(=O)COc2ccc(C(C)(C)C)cc2)cc1	x	n	n	n	x
CCOc1ccccc1/C=C/c1onc(C)c1S(=O)(=O)N1CCC(C(=O)NC(C)(C)C)CC1	n	n	n	n	u
COc1cc(NC(=O)c2ccc(F)cc2)c(OC)cc1Cl	n	n	n	n	u
Cc1cc(C)cc(OCCN2CCOCC2)c1	n	n	n	n	n
COc1cc(-c2nc(C)cnc2C)cc2c1OCCN(C(=O)Cc1cc(OC)c(OC)c(OC)c1)C2	x	x	n	x	x
O=C(/C=C\c1ccccc1)Nc1ccc(NC(=O)c2ccco2)cc1	n	n	n	-100.9	u
COc1ccccc1NC(=O)c1cc2c(C)nn(-c3ccccc3)c2s1	x	n	n	n	x
Cc1cc(C)c(C2=CC(=O)C[C@H](c3ccc4c(c3)OCO4)C2)c(C)c1	n	n	n	-61.0	n
CC(C)(C)OC(=O)N1CCC(C(=O)Nc2cccc(C(=O)NCCCCc3ccccc3)c2)CC1	x	x	17.8µM	n	u
COc1ccc(C(=O)N[C@H](C(=O)Nc2nc3ccccc3[nH]2)C(C)C)cc1	n	n	n	-86.2	7.08µM
COc1cc(NC(=O)c2c(F)c(F)c(F)c(F)c2F)c(OC)cc1Cl	n	n	u	n	11µM
CC(C)CCCN1CCN=C1N(C)C	n	u	n	-74	n
Clc1ccc(SCc2cc(N3CCOCC3)nc(-c3ccccn3)n2)cc1	n	n	n	-92	8.9µM
SMILES	AmpC inh no detg	AmpC detergent	FMDV antiviral	HCMV antiviral	HCV inh
O=C(O)CCCn1cc(NC(=O)COc2ccccc2F)cn1	n	n	10µM!	n	n
CCC1Oc2ccc(C)cc2N(CC(=O)N2CCN(c3ccccc3OC)CC2)C1=O (stereo not given)	x	n	n	n	x
COc1ccc(C(=O)O)c(O)c1OC	x	x	n	x	x
Nc1c(C(=O)Nc2ccc(S(=O)(=O)N3CCCC3)cc2)sc2nc3cc4c(cc3cc12)CCC4	n	u	n	u	u
COc1ccc(NC(=O)C2=C(C)Nc3ncnn3C2c2ccc(O)cc2)cc1 (stereo not given)	x	n	n	n	x
CC[C@@]1([C@@H]2O[C@@H]([C@H]3O[C@@](O)(CO)[C@H](C)C[C@@H]3C)C[C@@H]2C)CC[C@H]([C@]2(C)CC[C@]3(C[C@H](O)[C@@H](C)[C@@H]([C@@H](C)[C@@H](OC)[C@H](C)C(=O)O)O3)O2)O1 (stereo in doubt)	x	x	n	x	x
N#C/C(=C\N1CCN(Cc2ccc3c(c2)OCO3)CC1)c1nc2ccccc2s1	n	n	n	n	14µM
Cc1cccc(C)c1NC(=O)c1ccc(-c2ccc(Cl)cc2Cl)o1	n	n	n	-71.9	u
COc1cc(Cn2c3ccc(NC(=O)CC(C)C(F)(F)F)cc3c(=O)n2C)ccc1F (stereo not given)	x	x	n	n	x
CSc1ccccc1OCc1cc(C(=O)NCCc2ccco2)no1	n	n	n	n	n
O=C1C=C(N2CCCCC2)c2ccccc2C1=O	x	x	22.4µM	-97.1	7.08µM
